The campaign covered roughly 5,500 compounds. About 2,000 (36%) were called active. Inconclusive results (about 18%) are left out. Rule as the data show it: active = normalized growth mostly below about 0.91 (no sharp cut-off); inconclusive = no clear call, values can overlap the other calls; inactive = mostly above about 0.92. This is one part of the list.
Experiment: chemical genetic growth profiling, strain panel (AID 1159580);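 also: tested at 20 µM; growth read once vehicle control cultures reached saturation at 30 °C; 1 = growth at the plate median or of vehicle wells; lower values mean less growth of the strain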
Conditions: S. cerevisiae deletion strains, growth OD

Measured: normalized growth

CCOCN(C(=O)CCl)c1c(C)cccc1CC
inactive: locus YAL013W, strain DEP1, stronger effect = lower value 0.995 | locus YAL021C, strain ccr4, stronger effect = lower value 0.988 | locus YAL026C, strain drs2, stronger effect = lower value 0.998 | locus YAL030W, strain snc1, stronger effect = lower value 0.992 | locus YBL061C, strain skt5, stronger effect = lower value 0.994 | locus YBR009C, strain hhf1, stronger effect = lower value 0.994 | locus YBR021W, strain FUR4, stronger effect = lower value 1.01 | locus YBR023C, strain chs3, stronger effect = lower value 0.98 | locus YBR171W, strain sec66, stronger effect = lower value 0.971 | locus YBR229C, strain ROT2, stronger effect = lower value 0.992 | locus YBR231C, strain swc5, stronger effect = lower value 0.989 | locus YBR279W, strain paf1, stronger effect = lower value 0.999 | locus YCL011C, strain gbp2, stronger effect = lower value 0.998 | locus YCL016C, strain dcc1, stronger effect = lower value 0.991 | locus YCL029C, strain bik1, stronger effect = lower value 0.976 | locus YCL061C, strain MRC1, stronger effect = lower value 0.98 | locus YCL069W, strain vba3, stronger effect = lower value 0.992 | locus YCR088W, strain abp1, stronger effect = lower value 0.984 | locus YDL005C, strain med2, stronger effect = lower value 0.982 | locus YDL035C, strain GPR1, stronger effect = lower value 0.99 | locus YDL040C, strain nat1, stronger effect = lower value 1 | locus YDL074C, strain BRE1, stronger effect = lower value 1.03 | locus YDL101C, strain DUN1, stronger effect = lower value 0.983 | locus YDL134C, strain PPH21, stronger effect = lower value 0.995 | locus YDL185W, strain tfp1, stronger effect = lower value 0.967 | locus YDL192W, strain arf1, stronger effect = lower value 0.979 | locus YDR001C, strain nth1, stronger effect = lower value 0.991 | locus YDR069C, strain doa4, stronger effect = lower value 0.987 | locus YDR101C, strain arx1, stronger effect = lower value 0.98 | locus YDR137W, strain rgp1, stronger effect = lower value 0.975 | locus YDR150W, strain NUM1, stronger effect = lower value 0.954 | locus YDR159W, strain sac3, stronger effect = lower value 0.959 | locus YDR162C, strain NBP2, stronger effect = lower value 1 | locus YDR195W, strain ref2 0.982 | locus YDR297W, strain sur2, stronger effect = lower value 0.986 | locus YDR318W, strain mcm21, stronger effect = lower value 0.985 | locus YDR334W, strain swr1, stronger effect = lower value 0.986 | locus YDR335W, strain msn5, stronger effect = lower value 0.998 | locus YDR388W, stronger effect = lower value 0.978 | locus YDR392W, strain spt3, stronger effect = lower value 0.975 | locus YDR502C, strain sam2, stronger effect = lower value 0.974 | locus YEL003W, strain gim4, stronger effect = lower value 0.996 | locus YEL037C, strain rad23, stronger effect = lower value 0.994 | locus YEL061C, strain CIN8 (second series), stronger effect = lower value 0.994 | locus YEL061C, strain CIN8, stronger effect = lower value 0.991 | locus YER015W, strain faa2, stronger effect = lower value 0.993 | locus YER016W, strain bim1, stronger effect = lower value 0.994 | locus YER110C, stronger effect = lower value 0.978 | locus YER111C, strain swi4, stronger effect = lower value 0.997 | locus YER155C, strain BEM2 (second series), stronger effect = lower value 0.972 | locus YER155C, strain BEM2, stronger effect = lower value 0.993 | locus YER167W, strain BCK2, stronger effect = lower value 0.995 | locus YFR010W, strain ubp6, stronger effect = lower value 0.992 | locus YGL078C, strain dbp3, stronger effect = lower value 0.979 | locus YGL086W, strain mad1, stronger effect = lower value 0.983 | locus YGL167C, strain pmr1, stronger effect = lower value 0.985 | locus YGL173C, strain kem1, stronger effect = lower value 0.976 | locus YGL227W, strain vid30, stronger effect = lower value 0.983 | locus YGL240W, strain doc1, stronger effect = lower value 0.985 | locus YGL248W, strain PDE1, stronger effect = lower value 0.981 | locus YGL253W, strain hxk2, stronger effect = lower value 0.981 | locus YGR078C, strain PAC10, stronger effect = lower value 1 | locus YGR135W, strain pre9, stronger effect = lower value 0.982 | locus YGR229C, strain SMI1, stronger effect = lower value 1.01 | locus YGR252W, strain gcn5, stronger effect = lower value 1.04 | locus YHR013C, strain ard1, stronger effect = lower value 0.988 | locus YHR027C, strain rpn1, stronger effect = lower value 0.98 | locus YHR030C, strain SLT2, stronger effect = lower value 0.982 | locus YHR079C, strain IRE1 (second series), stronger effect = lower value 0.979 | locus YHR094C, strain hxt1, stronger effect = lower value 0.968 | locus YHR129C, strain ARP1, stronger effect = lower value 0.963 | locus YHR142W, strain chs7, stronger effect = lower value 1.04 | locus YHR200W, strain rpn10, stronger effect = lower value 0.988 | locus YIL066C, strain RNR3, stronger effect = lower value 0.976 | locus YIL073C, strain SPO22, stronger effect = lower value 0.856 | locus YIL125W, strain kgd1, stronger effect = lower value 0.997 | locus YIR030C, strain dcg1, stronger effect = lower value 0.972 | locus YJL092W, strain hpr5, stronger effect = lower value 0.985 | locus YJL095W, strain BCK1 (second series), stronger effect = lower value 0.996 | locus YJL095W, strain BCK1, stronger effect = lower value 1 | locus YJL115W, strain asf1, stronger effect = lower value 0.976 | locus YJL129C, strain trk1, stronger effect = lower value 1.01 | locus YJL134W, strain LCB3, stronger effect = lower value 0.987 | locus YJL154C, strain vps35, stronger effect = lower value 0.979 | locus YJL164C, strain tpk1, stronger effect = lower value 0.994 | locus YJL166W, strain qcr8, stronger effect = lower value 0.991 | locus YJL168C, strain set2, stronger effect = lower value 0.984 | locus YJL187C, strain SWE1 (second series), stronger effect = lower value 0.979 | locus YJL187C, strain SWE1, stronger effect = lower value 0.988

From PubChem BioAssay AID1159580 (chemical genetic matrix, 2015)
